# Assay outcomes: PubChem BioAssay, National Center for Advancing Translational Sciences (NCATS)
# CBFb-RUNX1 inh = blocks binding between human CBF-beta and RUNX1; 230,000 tested, under 10 active; AlphaScreen CBFb-His/RUNX1-biotin binding, biochemical; AID 1477; Potency, µM (doses to about 59.8 µM), inactives show at the highest dose activity, negative = inhibition, most hits filed as inhibitors; note: % of control where 0% means no effect
#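 CBFb-His/RUNX1-biotin, 30 nM each, preincubated 20 min RT; compound 15 min RT; Ni + streptavidin beads 50 ng each, 90 min RT; AlphaScreen read.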
# Tau ThT inhib = inhibitors of human tau fibril formation, thioflavin T binding | actives 2.1% (n = 270,000) | Potency, µM (highest dose often 57.4 µM), for the others: at the top dose activity, negative = inhibition, usual class: inhibitors | P10636 | AID 1460 | recombinant tau K18 P301L, heparin-induced fibrillization, ThT fluorescence; note: potency is the fitted concentration of half-maximal effect; % is set by controls: 0 for no effect and ±100 for the full control effect; nearly all actives have a fitted effect of over 55% in size
# Target sequence (P10636 561-689 P618L limits assumed): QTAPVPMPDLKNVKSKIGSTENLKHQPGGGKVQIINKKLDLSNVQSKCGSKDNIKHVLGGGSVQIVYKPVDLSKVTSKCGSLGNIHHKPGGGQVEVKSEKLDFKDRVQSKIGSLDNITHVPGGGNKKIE
#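 Aggregation was driven by heparin (20 uM final) acting on recombinant tau […] bearing P301L in 100 mM sodium acetate pH 7; fibrils were detected with Thioflavin T.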
# Lamin A splicing = modulators of lamin A splicing | HeLa LMNA splicing GFP/RFP minigene ratio, 48 h | Potency, µM (doses to about 46.1 µM), for the others: at the highest dose ratio change, negative = inhibition, most hits filed as inhibitors | actives 0.01% (n = 200,000) | AID 1487; active = well fitted inhibition curve with a large enough effect in the signal ratio, with a control signal flat, not every such curve was filed as active; inconclusive = small, poorly fitted or top-dose-only effect, or effect the other way, or a change in a side signal; the % refers to the signal ratio; note: potency is the fitted concentration of half-maximal effect; % is set by controls: 0 for no effect and ±100 for the full control effect
#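 Read-out is the ratio of GFP to DsRed2 object intensity, acquired by 488 nm laser-scanning cytometry on HeLa lamin A-EGFP minigene reporter cells. Compound incubation 48 hrs at 37 °C in Opti-MEM with 2% FBS; DMSO 0.5% final.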
# KDM4E inh = blocks human JMJD2E demethylase activity | B2RXH2 | Potency, µM (highest dose often 57.1 µM), inactives show at the top dose activity change, negative = inhibition, most hits filed as inhibitors | actives 1.6% (n = 230,000) | JMJD2E catalytic domain, FDH-coupled NADH fluorescence (FDH is formaldehyde dehydrogenase);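 note: potency is the fitted concentration of half-maximal effect; 0% = wells with enzyme and -100% = buffer wells without enzyme; nearly all actives have a fitted effect of over 50% in size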
# Target sequence (B2RXH2 1-337 limits assumed): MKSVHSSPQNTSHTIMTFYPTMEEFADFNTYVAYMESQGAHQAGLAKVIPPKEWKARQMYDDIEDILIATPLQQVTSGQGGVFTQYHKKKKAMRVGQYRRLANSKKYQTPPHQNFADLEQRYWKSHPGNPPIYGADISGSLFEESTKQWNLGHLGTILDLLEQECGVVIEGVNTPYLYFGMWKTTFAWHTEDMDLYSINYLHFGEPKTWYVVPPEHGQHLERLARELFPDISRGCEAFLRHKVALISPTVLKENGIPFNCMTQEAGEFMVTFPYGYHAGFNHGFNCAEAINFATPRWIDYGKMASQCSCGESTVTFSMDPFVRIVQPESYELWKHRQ
# Tau FP inhib = blocks human tau fibril formation measured by polarization; P10636; K18 P301L tau heparin fibrillization, Alexa594 FP, 6 h; Potency, µM (series often up to 57.7 µM), inactives show at the highest dose activity, negative = inhibition, actives largely listed as inhibitors; actives 0.39% (n = 280,000); note: potency is the fitted concentration of half-maximal effect; % is set by controls: 0 for no effect and ±100 for the full control effect; nearly all actives have a fitted effect of over 55% in size
#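 K18 P301L tau (15 uM unlabeled/0.24 uM Alexa 594-labeled, final) + compound + heparin 20 uM final; 100 mM NaOAc pH 7; 6 hr 37 C; ThT 30 uM final added, 1 hr RT; FP ex 555/em 632 nm.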
# Tau fluor counter = counter-screen for tau fibril formation inhibitors; tau K18 P301L Alexa594 fluorescence, heparin fibrillization; actives 0.93% (n = 280,000); Potency, µM (top dose mostly 57.7 µM), for the others: top-dose activity change, negative = decrease; AID 1463; note: potency is the fitted concentration of half-maximal effect; % is set by controls: 0 for no effect and ±100 for the full control effect; nearly all actives have a fitted effect of over 55% in size
#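 Human tau K18 P301L (15 uM unlabeled, 0.24 uM Alexa 594-labeled) in 100 mM sodium acetate pH 7 with 20 uM heparin, 6 hr at 37 C. ThT 30 uM added, 1 hr ambient; Alexa 594 FP and total fluorescence read at 555/632 nm.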
# * marks the source's active call; other numbers are inactive results; ? = inconclusive; · = no result given; [ ] = remark or other dose. Sampled rows, rich in hits. Any-hit rate of the full collection: about 3.2%. Unless noted, calls come from the whole dose curve; as a rule, active = well fitted curve in the direction sought with a large enough effect; inconclusive = small, poorly fitted or top-dose-only effect, or another doubt; inactive = no such curve, though single readings can be large; an effect the other way counts as inactive or inconclusive.
SMILES,CBFb-RUNX1 inh,Tau ThT inhib,Lamin A splicing,KDM4E inh,Tau FP inhib,Tau fluor counter
CC(=O)N1CCN(c2cc(N3CCc4ccccc4C3)c(F)cc2[N+](=O)[O-])CC1,-25%,16µM*,13%,7%,3%,-23%
Cc1ccc(C(=O)Nc2nc3ccccc3c(=O)s2)cc1,-1%,-17%,3%,-12%,-5%,-1%
COc1ccc(S(=O)(=O)NCCC(=O)NCc2ccccc2)cc1,5%,10%,1%,6%,?,7.9µM*[quencher]
CC[C@@H](C)[C@@H](CO[C@@H](Cc1ccccc1)C(=O)N[C@@H](CCS(C)(=O)=O)C(=O)OC(C)C)NC[C@@H](N)CS,20%,35µM*,·,·,?,-11%
O=C(NCCn1cc(SCc2ccccc2F)c2ccccc21)c1cccs1,·,?,·,·,-16%,?
CN(C)c1ccc(C(=N)c2ccc(N(C)C)cc2)cc1,20%[21.7 µM],·,·,·,·,·
O=Cc1ccsc1B(O)O,7%,10%,·,4%,-10%,0%
Cc1ccc2oc(-c3ccccc3C(=O)O)cc(=O)c2c1,5%,-6%,-5%,?,2%,6%
Cc1ccc(S(=O)(=O)N(C(=O)c2ccncc2)c2ccc(OC(=O)c3ccncc3)c3ccccc23)c(C)c1,-11%,14µM*,3%,?,?,?
CCCCC(CC)C(=O)Nc1ccc(C#N)cc1 (stereo unspecified),3%,3%,-11%,-1%,-4%,-10%
O=C(CSc1cn(CCNC(=O)c2cccs2)c2ccccc12)NCc1ccccc1,-13%,-11%,?,5%,-3%,-26%
COC(=O)c1ccc([C@H]2Nc3ccc(S(=O)(=O)Nc4ccc(F)cc4)cc3[C@H]3C=CC[C@H]32)cc1,·,?,·,·,-5%,?
Cc1ccc2c(c1)c(=O)c(S(=O)(=O)c1ccc(F)cc1)cn2CC(=O)Nc1ccc2c(c1)OCO2,·,-1%,·,·,-13%,?
O=C1c2ccccc2C(=O)C1c1ccnc2ccccc12,8%,1.8µM*,-8%,1%,-4%,-7%
CCOC(=O)N/N=C1/C[C@@H](O)[C@@H](O)[C@@H]2[C@@H]3C(=O)N(Cc4ccccc4)C(=O)[C@H]3CC[C@@H]12,1%[13.1 µM],-7%[11.5 µM],·,·,-6%[11.6 µM],-7%[11.6 µM]
Fc1cccc2sc(Nc3nc4c(F)cccc4s3)nc12,-28%,-6%,?,?,-3%,-15%
COc1cc([N+](=O)[O-])cc(/C=N/NC(=O)Cn2nccc2C)c1O,?,·,·,13µM*,-5%,-10%
Cc1ccc(NC2=C(Cl)C(=O)OC2NC(=O)c2ccccc2)cc1 (stereo unspecified),6%,-7%,?,6%,2%,-3%
Cc1ccc(S(=O)Cc2ccc(C(=O)NCc3ccc(OC(C)C)cc3)o2)cc1 (stereo unspecified),·,-1%,·,·,-1%,-7%
CCn1cc(/C=C(\NC(=O)c2ccc(C)cc2)C(=O)NCCCn2ccnc2)c2ccccc21,·,-10%,·,·,-2%,-9%
O=C1/C(=N\S(=O)(=O)c2cccs2)C([n+]2ccccc2)=C([O-])c2ccccc21,2%,?,·,?,?,?
CC(=O)c1ccc(NC(=O)Nc2cccc(Cl)c2)cc1,6%,?,10%,0%,20µM*,14µM*[quencher]
S=C(NCc1cccs1)Nc1cc(Cl)cc(Cl)c1,23%,-2%,·,-7%,18µM*,?
COc1cc(O)c(C(C)=O)c(CC(=O)O)c1,?,?,·,25µM*,-7%,-11%
NCC(=O)N[C@@H](CCCN=C(N)N)C(=O)NCC(=O)N[C@@H](CCC(=O)O)C(=O)N[C@@H](CO)C(=O)O,4%,·,·,·,·,·
SMILES,CBFb-RUNX1 inh,Tau ThT inhib,Lamin A splicing,KDM4E inh,Tau FP inhib,Tau fluor counter
COc1ccc(N(C)C(=O)c2cn(C3CCCCC3)c(=O)c3c2c2ccccc2n3C)cc1,·,-13%,·,·,7%,-8%
C=C1C=CS(=O)(=O)N(C(CC(C)C)C(=O)OC)C1 (stereo unspecified),3%,·,·,·,·,·
O=C(NNC(=O)c1cccnc1)NC1CCCCC1,-2%,-6%,·,3%,1%,-4%
Cc1ccc2c(c1)N/C(=C(\C=C(/Cl)[N+](=O)[O-])[N+](=O)[O-])N2,-3%,18µM*,-13%[46 µM],?,-8%,?
COC(=O)C1=C(C)N(c2cc(C)cc(C)c2)/C(=C/c2ccc(O)cc2)C1=O,2%,32µM*,·,-9%,2%,-20%
CC(=O)C1=C(C)OC2(O)c3ccccc3C(=O)C12O (stereo unspecified),4%,2.2µM*,·,?,?,-13%
Cc1cccnc1Nc1nc(-c2ccc(O)cc2)cs1,-3%,13µM*,-26%,-12%,12%,18µM*[quencher]
O=C1C(NS(=O)(=O)c2cccs2)=C(N2CCN(c3ccccc3)CC2)C(=O)c2ccccc21,-15%,6.3µM*,-5%,-25%,?,?
O=C(OCn1ncc(Cl)c(Cl)c1=O)c1ccccc1Cl,0%,14µM*,?,1%,-20%,-14%
CCOc1ccc2c(c1)-c1c(ssc1=S)C(C)(C)N2,·,13µM*,-24%,-3%,-2%,13µM*[quencher]
Cc1cc(-c2nn(-c3ccccc3)cc2/C=C2\SC(N)=NC2=O)ccc1OC(C)C,-1%,-1%,-19%,1%,3.2µM*,?
O=C(NCc1nc2ccccc2[nH]1)c1cccc(Cl)c1,·,-11%,·,·,-2%,-10%
COc1ccc(-c2csc(Nc3ccc(C)cn3)n2)cc1,0%,-6%,·,-1%,-3%[2.34 µM],-4%
O=C1C=CC(=O)c2c(O)c(Cl)c(Cl)c(O)c21,·,?,?,5%,6%,3%
Cc1cc2c(cc1S(=O)(=O)Nc1cccc(C(F)(F)F)c1)OCCN2C,·,4%,10%[46 µM],·,-4%,-1%
O=C(Nc1ccc(Br)c(C(F)(F)F)c1)c1ccc(C(F)(F)F)cc1,21%,·,·,4%,22µM*,-28%
O=C(Nc1nc(=O)n(C(=O)C2CC2)s1)c1ccccc1,9%,11µM*,-3%,4%,?,-19%
CCn1c(SCC(=O)Nc2ccc(C)c(C)c2)nnc1-c1nonc1NC(C)=O,·,-10%,-8%[46 µM],·,1%,-18%
CN(C)c1ccc(/C=N/NC(=O)c2ccc3nc[nH]c3c2)cc1,-1%,4.5µM*,·,?,-12%,?
CCOC(=O)c1ccc(NC2=CC(=O)C(=O)c3ccccc32)cc1,-20%,13µM*,17%,?,-10%,?
